Screens (PubChem BioAssay)
Compounds with a hit are over-represented: about 1.7% of the library has one in this group of screens.
NOD2-RIPK2 inh = blocks binding of human NOD2 to RIPK2; CHO BLA complementation NOD2-RIPK2, CCF4 ratio; 360,000 tested, 0.38% active; O43353; AID 624267; inhibition, % at 4.98 µM; in the data active means inhibition above about 21%;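 further: 0% = vehicle only and 100% = reference blocker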
Target sequence (O43353 whole entry, looked up): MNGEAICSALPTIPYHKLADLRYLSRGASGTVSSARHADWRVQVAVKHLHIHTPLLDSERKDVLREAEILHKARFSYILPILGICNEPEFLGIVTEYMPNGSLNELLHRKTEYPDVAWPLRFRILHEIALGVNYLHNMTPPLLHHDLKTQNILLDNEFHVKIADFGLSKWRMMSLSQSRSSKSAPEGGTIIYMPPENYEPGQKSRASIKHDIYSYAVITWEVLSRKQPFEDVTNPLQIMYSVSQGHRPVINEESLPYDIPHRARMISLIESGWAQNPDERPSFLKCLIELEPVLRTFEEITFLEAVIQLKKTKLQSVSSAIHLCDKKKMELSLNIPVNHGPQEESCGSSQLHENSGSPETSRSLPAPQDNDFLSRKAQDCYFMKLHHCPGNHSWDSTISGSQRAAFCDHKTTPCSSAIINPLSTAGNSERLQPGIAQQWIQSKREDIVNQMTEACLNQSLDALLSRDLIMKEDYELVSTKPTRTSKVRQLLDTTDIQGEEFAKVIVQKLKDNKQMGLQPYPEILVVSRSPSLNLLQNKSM
Myeloid diff MLP = promotes myeloid progenitor differentiation; ER-HoxA9 myeloid progenitors, lysozyme-GFP differentiation, flow cytometry; 360,000 tested, 1% active; AID 624256; calls only at 10 µM;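 active means normalized GFP-positive differentiation at or above the plate's own cutoff, the solvent-only control mean plus 3 SD; inconclusive means no clear call, values can overlap the other calls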;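 further: cells exposed to compound for four days before flow analysis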
TLR9-MyD88 block = TLR9-MyD88 interaction inhibition; inhibition, % at 4.98 µM; CHO BLA complementation TLR9-MyD88, CCF4 FRET ratio; 340,000 tested, 0.21% active; AID 504734; Q9NR96+Q99836;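 active means inhibition above the mean over all tested compounds plus 3 SD, cut at about 21% in these data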;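 further: 0% = DMSO only wells and 100% = clavulanate BLA inhibitor control wells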
ABCB6 inh 2 = blocks the human ABCB6 transporter; K562-ABCB6 porphyrin accumulation, flow cytometry, 1 h; active compounds read low; fluorescence ratio to DMSO, % at 10 µM; 360,000 tested, 0.19% active;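 active means fluorescence ratio to DMSO below 75%, the collection mean minus 3 SD; inconclusive means too few cells collected in the well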;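 further: signal is porphyrin accumulated inside mitochondria; 100% equals median channel fluorescence of DMSO control wells; lower ratio means ABCB6 inhibition with less porphyrin fluorescence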
TLR4-MyD88 BLA = blocks binding of human TLR4 to MyD88 | O00206+Q99836 | HeLa CL3-4 TLR4/MyD88 BLA complementation, FRET ratio | inhibition, % at 8.4 µM | 200,000 tested, 0.18% active; in the data active means inhibition above about 25%;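 further: 0% = vehicle and 100% = reference inhibitor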
* marks the source's active call; other numbers are inactive results; ! = not confirmed by another sample.

Screening CC(=O)Nc1cccc(-c2ccnc3c2CC(C(=O)Nc2cccc(NS(C)(=O)=O)c2)O3)c1 (centres undefined) returned NOD2-RIPK2 inh -13.3, Myeloid diff MLP inactive and ABCB6 inh 2 99.0.
For Cc1c(CCC(=O)O)c(=O)oc2cc3occ(-c4ccc(Br)cc4)c3cc12 the results were NOD2-RIPK2 inh 0.4, Myeloid diff MLP active, TLR9-MyD88 block 5.4 and ABCB6 inh 2 284.0.
CC1(C)S[C@@H]2[C@H](NC(=O)[C@H](N)c3ccccc3)C(=O)N2[C@H]1C(=O)O was read as NOD2-RIPK2 inh -5.8, Myeloid diff MLP active!, TLR9-MyD88 block 7.9, ABCB6 inh 2 106.0 and TLR4-MyD88 BLA -23.8.
Screening COC(=O)c1ccc(CN2CCC(n3nccc3NC(=O)C3CCCC3)CC2)cc1 returned NOD2-RIPK2 inh -7.0, Myeloid diff MLP inactive, TLR9-MyD88 block -7.1 and ABCB6 inh 2 98.0.
For C#CCOCCOCCOCCNc1nc(N2CCN(C(=O)[C@H](CCCN=C(N)N)n3cc(C(N)[C@@H](C)CC)nn3)CC2)nc(N2CCN(C(=O)[C@H](CCC(=O)O)n3cc([C@@H](N)CC(N)=O)nn3)CC2)n1 (some centres undefined) the results were NOD2-RIPK2 inh 2.2, Myeloid diff MLP active, TLR9-MyD88 block -6.6 and ABCB6 inh 2 100.0.
O=C(CCl)Nc1cccc(Oc2cnccn2)c1 was read as NOD2-RIPK2 inh -1.2, Myeloid diff MLP inactive, TLR9-MyD88 block -16.7 and ABCB6 inh 2 7.0*.
O=C(O)c1cccc(S(=O)(=O)NCCc2ccccc2)c1 was read as NOD2-RIPK2 inh -3.0, Myeloid diff MLP inactive, TLR9-MyD88 block 2.9, ABCB6 inh 2 95.0 and TLR4-MyD88 BLA 0.0.
`COc1ccc(CCN(/C=C2\Sc3ccccc3C2=O)C(C)=O)cc1OC` gave NOD2-RIPK2 inh -4.4, Myeloid diff MLP active and ABCB6 inh 2 157.0.
CCc1ccc(OC2=NS(=O)(=O)c3ccccc32)cc1 was read as NOD2-RIPK2 inh -0.9, Myeloid diff MLP inactive, TLR9-MyD88 block 1.8, ABCB6 inh 2 95.0 and TLR4-MyD88 BLA 7.9.
CC(=O)C1CCC2C3CC(O)C4=CC(=O)CCC4(C)C3C(=O)CC12C (centres undefined) was read as NOD2-RIPK2 inh -9.5, Myeloid diff MLP active, TLR9-MyD88 block -1.4 and ABCB6 inh 2 103.0.
`COCCNc1nc2c(c(=O)n(Cc3cccc(Cl)c3)c(=O)n2C)n1C` gave NOD2-RIPK2 inh -1.1, Myeloid diff MLP active, TLR9-MyD88 block -6.8 and ABCB6 inh 2 358.0.
`O=C(c1cccc(OC2CCN(Cc3cccc(OCCO)c3)CC2)c1)N1CCCC1` gave NOD2-RIPK2 inh -5.1, Myeloid diff MLP active, TLR9-MyD88 block -2.3 and ABCB6 inh 2 99.0.
COc1ccccc1N1CCN(C(=O)c2ccc3noc(-c4ccccc4)c3c2)CC1 was read as NOD2-RIPK2 inh -9.6, Myeloid diff MLP inactive, TLR9-MyD88 block 2.1 and ABCB6 inh 2 88.0.
`Cc1cccc(OCC(=O)N/N=C\c2cccn2C)c1C` gave NOD2-RIPK2 inh -1.4, Myeloid diff MLP inactive, TLR9-MyD88 block -1.4, ABCB6 inh 2 67.0* and TLR4-MyD88 BLA -18.8.
Screening Cc1cccc(OCCNc2ccc([N+](=O)[O-])cn2)c1 returned NOD2-RIPK2 inh 0.9, Myeloid diff MLP inactive, TLR9-MyD88 block 2.4, ABCB6 inh 2 100.0 and TLR4-MyD88 BLA 17.2.
O=C(CSc1nc2ccsc2c(=O)n1NC(=O)c1ccccc1)NCc1ccco1 was read as NOD2-RIPK2 inh -1.5, Myeloid diff MLP inactive, TLR9-MyD88 block 7.5, ABCB6 inh 2 97.0 and TLR4-MyD88 BLA -10.9.
For O=C(N/N=C/c1cccc(O)c1)N/N=C/c1cccc(O)c1 the results were NOD2-RIPK2 inh -11.9, Myeloid diff MLP active, TLR9-MyD88 block -6.0 and ABCB6 inh 2 138.0.
Screening COc1ccc(CCNc2ccc(C(CC(N)=O)NC(=O)c3ccccc3)cc2[N+](=O)[O-])cc1 (centres undefined) returned NOD2-RIPK2 inh -13.6, Myeloid diff MLP active, TLR9-MyD88 block -3.9 and ABCB6 inh 2 90.0.
For CCOC(=O)c1c(NC(C)=O)sc2c1CCC(C=NCCCN(CC)CC)=C2Sc1ccccc1 the results were NOD2-RIPK2 inh 3.1, Myeloid diff MLP active, TLR9-MyD88 block 4.8, ABCB6 inh 2 89.0 and TLR4-MyD88 BLA 0.3.
For CCOC(=O)N1CCN(C(=O)C[C@@H]2C[C@@]3(C(=O)OC)CC(C)(C)CC=C3N(CCc3ccc(OC)c(OC)c3)C2=O)CC1 the results were NOD2-RIPK2 inh 0.6 and Myeloid diff MLP inactive.
O=S(=O)(NCC(c1ccco1)N1CCOCC1)c1ccc(Cl)cc1 (centres undefined) was read as NOD2-RIPK2 inh 8.8, Myeloid diff MLP inactive, TLR9-MyD88 block 1.0, ABCB6 inh 2 98.0 and TLR4-MyD88 BLA -0.4.
For CC(C)c1cc(-c2cc(C(=O)NCc3ccccc3)on2)nc(NCC2CC2)n1 the results were NOD2-RIPK2 inh -10.5, Myeloid diff MLP inactive, TLR9-MyD88 block -5.1 and ABCB6 inh 2 97.0.
`COc1ccc(-c2ccc3c(c2)S(=O)(=O)c2cccc(C(=O)N4CCN(C5CCCCC5)CC4)c2C3=O)cc1OC` gave NOD2-RIPK2 inh 5.4, Myeloid diff MLP active, TLR9-MyD88 block -10.1 and ABCB6 inh 2 295.0.
Screening CC(C)c1ccc(NC2CCCN(C(=O)CCN3CCCC3=O)C2)cc1 (centres undefined) returned NOD2-RIPK2 inh 0.5, Myeloid diff MLP active, TLR9-MyD88 block -1.6 and ABCB6 inh 2 81.0.
CC1CCCC(C)N1CCCNC(=O)C1CCCN(S(=O)(=O)N2CCCCC2)C1 (centres undefined) was read as NOD2-RIPK2 inh 1.8, Myeloid diff MLP inactive, TLR9-MyD88 block -7.4 and ABCB6 inh 2 100.0.
For CC(=O)c1cccc(OCc2cc(C(=O)N3C[C@H]4CC[C@H]3C4)no2)c1 the results were NOD2-RIPK2 inh -3.8, Myeloid diff MLP active, TLR9-MyD88 block -0.2 and ABCB6 inh 2 105.0.
CC(C(=O)Nc1ccccc1Br)N1c2cccc3cccc(c23)S1(=O)=O (centres undefined) was read as NOD2-RIPK2 inh 0.9, Myeloid diff MLP inactive, TLR9-MyD88 block -8.7 and ABCB6 inh 2 98.0.
For O=C1c2[nH]nc(-c3ccccc3O)c2C(c2ccccc2)N1Cc1ccco1 (centres undefined) the results were NOD2-RIPK2 inh 6.2, Myeloid diff MLP active, TLR9-MyD88 block -6.2, ABCB6 inh 2 93.0 and TLR4-MyD88 BLA 6.2.
For O=C(NC(CC(=O)N1CCN(c2ccc([N+](=O)[O-])cc2)CC1)c1ccccc1)c1ccccc1Cl (centres undefined) the results were NOD2-RIPK2 inh -3.2, Myeloid diff MLP inactive, TLR9-MyD88 block 1.3, ABCB6 inh 2 105.0 and TLR4-MyD88 BLA -15.3.
COc1cc(NS(=O)(=O)c2ccc(C)cc2)c2c(c1N)C(=O)c1ccccc1C2=O was read as NOD2-RIPK2 inh -0.7, Myeloid diff MLP active, TLR9-MyD88 block -9.2 and ABCB6 inh 2 inactive.
`COc1cccc(CN2CCC2(C)C(=O)Nc2cccc(Oc3ccccc3)c2)c1OC` (centres undefined) gave NOD2-RIPK2 inh 2.3, Myeloid diff MLP inactive and ABCB6 inh 2 97.0.
CN(CCc1ccccn1)Cc1ccc(Cl)cc1Cl was read as NOD2-RIPK2 inh 11.6, Myeloid diff MLP active, TLR9-MyD88 block -10.5, ABCB6 inh 2 96.0 and TLR4-MyD88 BLA -2.9.
Screening CC1Cc2ccccc2N1C(=S)Nc1ccc(S(N)(=O)=O)cc1 (centres undefined) returned NOD2-RIPK2 inh -13.1, Myeloid diff MLP active, TLR9-MyD88 block 4.2, ABCB6 inh 2 322.0 and TLR4-MyD88 BLA -9.8.
